Consider 7 molecules from PubChem BioAssay.

A number with no mark means an inactive call. No rule for the calls is given here.

The subject of this experiment is Aerobactin synthetase IucA (Klebsiella pneumoniae hvKP1). The experiment is described as follows: IucA enzyme inhibition, primary screen, biochemical, Spectrum library (AID 1346200).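 Also: 100% = wells without compound and 0% = wells lacking enzyme.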 To be noted: malachite green pyrophosphate, A620, at 8 µM, active compounds read low.
As to `C=CCc1ccc(OC(=O)c2ccccc2)c(OC)c1`, the activity remaining was 95.9%.
Turning to `CC1(C)O[C@@H]2CC3C4CCC5=CC(=O)CCC5(C)C4(F)C(O)CC3(C)[C@]2(C(=O)CCl)O1` (some centres not stated), the activity remaining is 93.6%.
Under `COC1=CC(C)[C@@H]2C[C@H]3OC(=O)C[C@H]4C(C)=C(OC)C(=O)C([C@@]34C)[C@@]2(C)C1=O` (some centres not stated) stands 97.8%.
Take `COc1ccc(-c2cc(=O)c3c(O)c(OC)c(OC)c(OC)c3o2)cc1`: the activity remaining is 93%.
Take `NC(Cn1ccc(=O)c(O)c1)C(=O)O` (configuration not stated): the activity remaining is 118%.
Consider `CC1CCC(NC(=O)N(CCCl)N=O)CC1` (configuration not stated), for which the activity remaining was 106%.
For the molecule `COc1ccc2c(c1)OCC(Cc1ccc(OC)c(OC)c1)C2=O` (configuration not stated), the activity remaining is 95.4%.
